D2 ag-1: Beta-Arrestin HTS for Positive Allosteric Modulators of the Human D2 Dopamine Receptor: Agonists. 0.084% of 360,000 active. D(2) dopamine receptor (Homo sapiens), P14416. activation, % (concentration not given with the values). DiscoveRx PathHunter D2 beta-arrestin, luminescence, 90 min; 100% = 57 uM dopamine signal; in the data active = activation above about 40%; inconclusive = between about 15% and that limit
Target sequence (P14416 whole entry, looked up): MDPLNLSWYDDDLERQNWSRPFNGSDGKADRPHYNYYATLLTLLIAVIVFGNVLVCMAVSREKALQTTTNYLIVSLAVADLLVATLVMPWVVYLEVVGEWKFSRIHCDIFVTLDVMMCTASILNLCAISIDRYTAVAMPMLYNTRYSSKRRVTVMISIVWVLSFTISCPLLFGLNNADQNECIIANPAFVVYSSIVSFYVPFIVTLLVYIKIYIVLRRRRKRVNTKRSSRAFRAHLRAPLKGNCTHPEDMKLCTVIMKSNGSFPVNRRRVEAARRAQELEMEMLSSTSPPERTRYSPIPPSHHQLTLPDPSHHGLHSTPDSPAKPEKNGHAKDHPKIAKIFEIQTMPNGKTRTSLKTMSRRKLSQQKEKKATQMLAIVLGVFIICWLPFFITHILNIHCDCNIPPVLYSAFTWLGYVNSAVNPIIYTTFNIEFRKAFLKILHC
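Agonist mode: compounds alone added to overnight-plated D2 PathHunter cells for 90 min at 37 C, with 57 uM final dopamine (EC100) defining full response. Beta-arrestin recruitment detected by chemiluminescent reagent, read after 1 h at ambient temperature.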
D2 ag-2: HTS Assay for Allosteric Agonists of the Human D2 Dopamine Receptor: Primary Screen for Agonists | activation, % at 2 µM | 0.53% of 340,000 active | D(2) dopamine receptor (Homo sapiens), P14416 | HEK293 T-REx D2 cells, calcium flux agonist mode;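 active = activation over 3 SD above normal in the single-dose calcium agonist read, cut at about 30% in these data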; also: 0% is about no effect
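Calcium-flux readout, 1 cycle/sec over 180 s following compound pin transfer, in inducible HEK293 Trex D2 cells (force-coupled); dopamine controls included. Positive calcium responses during this window marked compounds as potential agonists.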
D2 PAM-1: Beta-Arrestin HTS for Positive Allosteric Modulators of the Human D2 Dopamine Receptor: Potentiators; D(2) dopamine receptor (Homo sapiens), P14416; DiscoveRx D2 beta-arrestin cells, luminescence, 90 min; 100% = 57 uM dopamine signal; potentiation, % (test concentration not listed); 0.23% of 360,000 active; in the data active = potentiation above about 50%; inconclusive = mostly about 30% to 49%
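PathHunter beta-arrestin assay in DiscoveRx D2 cells. Compounds were added with an EC20 of dopamine (50 nM final) for 90 min at 37 deg C. Luminescence was read 1 h after detection reagent, with 57 uM dopamine as the EC100 control.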
D2 PAM-2: HTS Assay for Positive Allosteric Modulators of the Human D2 Dopamine Receptor: Primary Screen for Potentiators | D(2) dopamine receptor (Homo sapiens), P14416 | potentiation, % at 10 µM | AID 485347, 2010 | HEK293 T-REx D2, calcium flux, EC20 dopamine potentiation | 0.34% of 340,000 active;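 active = potentiation over 3 SD above the plate norm, cut at about 30% in these data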; also: 0% is about no effect
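Primary screen. Calcium kinetics in induced HEK293 T-REx D2 cells: compound pre-addition 180 s, EC20 dopamine, 180 s more.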
D2 antagonist: HTS Assay for Allosteric Antagonists of the Human D2 Dopamine Receptor: Primary Screen for Antagonists | HEK293 TREx D2 cells, calcium flux, dopamine EC80 | 2% of 340,000 active | inhibition, % at 10 µM | AID 485344, 2010; in the data active = inhibition above about 30%; inactive = below that, where a call was filed; also: 0% is about no effect
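Cells plated overnight at 30 C with tetracycline; no-wash calcium dye, 30–90 min RT; 10 s baseline; compound pinned; 180 s read; EC80 dopamine added; another 180 s read.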
* marks the source's active call; other numbers are inactive results; ? = inconclusive; · = no result shown. Compounds with a hit are over-represented: about 2.4% of the library has one in this group of screens.

SMILES	D2 ag-1	D2 ag-2	D2 PAM-1	D2 PAM-2	D2 antagonist
CC(NC(=O)c1cccs1)C(c1cccs1)N1CCN(c2ccccc2)CC1 (configuration not stated)	0	0	-4	55*	7
CCOCCc1nn2c(=O)cc(COC(=O)CNC(=O)c3ccc(F)cc3)nc2s1	·	-1	·	-5	·
O=C(c1ccsc1)N1CCCC(N2CCN(c3cccc(Cl)c3)CC2)C1 (configuration not stated)	-1	7	-26	0	-16
CCOc1cc(CNc2ncnc3nc[nH]c23)ccc1OC	-4	-1	-2	-12	38*
COC(=O)[C@H]1[C@H](c2ccccc2)[C@H](C(=O)OC)O[C@H]1c1ccccc1	-5	·	-9	·	·
COc1cc(/C=C2\SC(=Nc3ccc(Cl)c(C(=O)O)c3)NC2=O)c(Br)c(Br)c1O	-4	87*	-1	-1	37*
COc1ccccc1N1CCN(CCc2n[nH]c(=S)n2-c2ccccc2)CC1	2	0	-21	-22	52*
CCc1ccc(C(C)NC(=S)NC2CCCCC2)cc1 (configuration not stated)	-5	1	-13	11	48*
CCOC(=O)C1=C(O)C(=O)N(c2ccccc2)C1c1cccc([N+](=O)[O-])c1 (configuration not stated)	0	0	-13	-3	33*
CC(=O)c1ccc(NS(=O)(=O)c2cc(-c3cc(C)no3)ccc2C)cc1	·	0	·	-2	·
CCOc1c(Cl)cc(C(=O)NCCN2CCCCC2)cc1Cl	1	0	-17	-9	34*
COc1cc(C)c(/C=C(\C#N)C(=O)Nc2ccc(C)cc2)cc1C(C)C	-5	0	-16	-20	75*
C=CCN1C(=O)/C(=C/c2ccc(OC(C)=O)c(OCC)c2[N+](=O)[O-])SC1=S	3	9	5	10	30*
O=c1c2c([N+](=O)[O-])cc([N+](=O)[O-])cc2sn1-c1ccc(Br)cc1	11	1	61*	-2	7
COc1ccc(CCNC(=O)CSC2=NS(=O)(=O)c3cc(Cl)ccc3N2)cc1OC	-5	0	1	-1	0
Cc1cccn2cc(-c3cccc(NC(=O)C(C)C)c3)nc12	·	0	·	7	·
Cc1cc(-c2ccc(C)c(S(=O)(=O)NC(c3cccs3)C(C)C)c2)on1 (configuration not stated)	·	0	·	1	·
N#CC1=C(SCC(=O)NC2CC2)NC(=O)C(C#N)C12CCCCC2 (configuration not stated)	3	0	5	9	4
CCOc1ccc(CNC(=O)CSc2nnc(C)c3c(C)n(-c4ccc(Cl)cc4)nc23)cc1	·	·	·	-5	·
Nc1nc(NCCO)nc(N2CCCCCC2)c1[N+](=O)[O-]	1	1	4	3	-6
O=C(O)c1ccc(N/N=C/c2ccnc3ccccc23)cc1	-8	0	-5	-5	40*
CC(C)COc1ccc(C(=O)Nc2cc(-c3ccccc3)no2)cc1	·	4	·	-5	·
N/C(Cc1ccc([N+](=O)[O-])cc1)=N\OC(=O)C(c1ccccc1)c1ccccc1	12	0	89*	-5	12
Nc1nccc(-c2ccc(-n3cccc3)cc2)n1	-1	0	-8	50*	-6
COc1c2c(cc3oc(=O)ccc13)OC(C)(C)C=C2	4	-3	-2	4	33*
SMILES	D2 ag-1	D2 ag-2	D2 PAM-1	D2 PAM-2	D2 antagonist
COc1ccc(-c2nc(C)c(CCNC(=O)c3ccco3)s2)cc1	·	0	·	-1	·
COc1ccc(-n2c(O)c(/C=N/NS(=O)(=O)c3cc(C)ccc3C)c3ccccc3c2=O)cc1OC	-2	41*	-14	0	27
CCc1cccc(NC(=O)COC(=O)/C=C/c2cccs2)c1	-4	0	-6	-7	31*
CCS(=O)(=O)c1ccc2oc(SCC(=O)NCCC3=CCCCC3)nc2c1	-1	-1	-3	-1	68*
COc1cc(C(=O)NC(=S)Nc2ccccc2N2CCCC2)cc(OC)c1OC	-4	-1	-23	7	43*
CCN1CCN(c2sc(S(=O)(=O)CC)nc2S(=O)(=O)c2ccc(C)cc2)CC1	-2	·	-27	·	·
CC(C)c1noc(-c2ccccc2OCC(=O)Nc2ccc([N+](=O)[O-])cc2)n1	·	0	·	4	·
Cc1cc(NC(=O)c2nn(C)c(C)c2Br)no1	-1	1	-3	-17	6
CCOc1ccccc1NC(=O)Cn1c(=O)n(CCCC(=O)NCCc2ccc(C)cc2)c(=O)c2ccccc21	·	0	·	·	·
CCOC(=O)c1cnn(CCOC(=O)Cc2cccs2)c1NC(=O)Cc1cccs1	-3	0	-4	2	34*
CCN(CCCc1ccccc1)CCCc1ccccc1	-9	2	-32	-31	83*
O=C(N(Cc1ccccc1)c1ccccn1)C12CC3CC(CC(C3)C1)C2	8	4	-2	-7	-4
CCCN1CCN(CCNC(=O)Nc2ccc(OC)c(OC)c2)CC1	·	1	·	-11	·
CC(C)C(NC(=O)c1ccccc1)C(=O)NCC(c1ccccc1)N(C)C (configuration not stated)	-1	·	-11	·	·
COc1ccc(CNc2nc3ccccc3n2CCN2CCCCC2)c(OC)c1	-6	7	-44	-20	0
O=C1C(=O)c2c(ccc3ccccc23)-c2ccccc21	?	·	59*	·	·
COc1ccc(C2=NS(=O)(=O)N(C)C(C(=O)Nc3ccc4c(c3)OCO4)=C2)cc1	-3	1	-10	-10	64*
CCN(CC)CCN1CCN(c2cnc(C)cn2)CC1	-1	·	-6	·	·
O=C(Nc1cccc(-c2ccc(N3CCOCC3)nn2)c1)c1ccc(Cl)cc1	1	0	20	-15	31*
CCCCNC(=O)Cc1coc2ccc3ccccc3c12	0	1	-4	33*	-9
COc1ccc(CCNCC(=O)Nc2c(C)cc(C)cc2C)cc1OC	6	-1	-3	8	45*
O=C(NC1CCSC1=O)c1cccc(C(=O)NC2CCSC2=O)c1 (configuration not stated)	-2	1	-23	-4	42*
Cc1sc(NC(=O)CCC(=O)O)c(C(N)=O)c1-c1ccccc1	0	0	15	4	47*
Cc1cc2n(n1)SC(Nc1cccc3ccccc13)N2 (configuration not stated)	-1	1	11	0	-2
COc1ccc(-c2ccc(=O)n(CC(=O)Nc3ccc(N(C)C)cc3)n2)cc1	·	0	·	3	·
CC(C)c1ccc(NC(=O)C(C)N(c2ccccc2)S(C)(=O)=O)cc1 (configuration not stated)	·	·	·	-7	·
COC(=O)c1cc2n(n1)CCN(Cc1ccc(OC)cc1)C2=O	2	0	-3	-4	-4

High-throughput results: PubChem BioAssay, National Center for Advancing Translational Sciences (NCATS)
